The structures appear in SMILES notation. Inconclusive results are not listed. Activity calls are given as the source filed them. The call rests on the fitted dose curve; in most records, active means well fitted inhibition curve with a large enough effect; inconclusive means small, poorly fitted or top-dose-only effect; inactive means flat fitted curve, though single readings scatter.
On the % scale 0 is the no-effect control and ±100 the full control effect; potency means the concentration at half of the fitted maximal effect.

The test deals with CRL-7250. In words: Cytotoxic Profiling of Annotated Libraries Using Quantitative High-Throughput Screening (AID 1296008). Further: nearly all actives have a fitted effect of over 60% in size. As to conditions: Five cell lines viability, CellTiter-Glo ATP luminescence, 48-72 h; max response: hits give low values. The source says:
Cell-based phenotypic screening is a commonly used approach to discover biological pathways, novel drug targets, chemical probes and high-quality hit-to-lead molecules. Many hits identified from high-throughput screening campaign are ruled out through a series of follow-up potency, selectivity/specificity, and cytotoxicity assays. Prioritization of molecules with little or no cytotoxicity for a more in-depth downstream evaluation influence the future direction of projects, so cytotoxicity profiling of the screening libraries at early stage is essential for increasing the likelihood of candidate success. […] For the annotated library, we also examined the primary targets and mechanistic pathways regularly associated with cell death. To our knowledge, this is the first study to use high-throughput screening to profile large libraries for cytotoxicity assessment in both normal and cancer cell lines. In summary, the results generated here constitutes a valuable resource for the scientific community and provides insight on identifying cytotoxic compounds with particular mechanisms of action, and prioritizing compounds with suitable cytotoxicity profile for further evaluation.
A pintool (Kalypsys) was used to transfer 23 nL of compound solution to the 1536-well assay plates. After 48 or 72 hr incubation at 37 degree Celsius, 5% CO2 and 95% humidity, 2.5 uL of CellTiter-Glo (Promega) was dispensed into each well using a dispenser (Aspect Automation, St. Paul, MN) with solenoid valves (Lee Valves, Westbrook CT). Plates were left at room temperature for 10 min before imaging the ATP-coupled luminescence using a ViewLux microplate imager (PerkinElmer, Waltham, MA).
For orientation: In ATP-based viability assays light output follows the ATP content of the culture.
`Cc1ccc2c(Nc3ccc(Cl)cc3)nccc2c1Nc1ncccc1-c1ncnc2nc[nH]c12`: the Potency is 14.6 µM (active).

In the case of `OCC(CO)(CO)NCC(O)Cn1c2ccc(Cl)cc2c2cc(Cl)ccc21` (stereo not given), the max response is -2.15% (inactive).

As to `CC1CCC(n2c3cnccc3c3cnc(Nc4ccc5c(n4)CCN(C(=O)CO)C5)nc32)CC1` (stereo not given), the max response was -12.2% (inactive).

Regarding `COc1ccc2c(c1)C[C@H](C(=O)Nc1ccc(-c3cn[nH]c3)cc1OCCN(C)C)CO2`, the Potency was 20.6 µM (active).

`CC1CCN(c2cc(NC(=O)c3ccccc3)ncn2)CC1`: the max response was -6.14% (inactive).

Regarding `Cc1[nH]c(/C=C2\C(=O)Nc3ccc(F)cc32)c(C)c1C(=O)NC[C@H](O)CN1CCOCC1`, the Potency was 6.51 µM (active).

As to `COc1ccc(C(=O)N(CCC(C)C)Cc2nc(C)c(C)n2Cc2ccccc2C)c(OC)c1`, the max response was -0.877% (inactive).

In the case of `CCOC(=O)c1cccc(CNc2ccc(N(C)C(=O)Nc3ccccc3)cc2)c1`, the Potency was 1.3 µM (active).

For `CC1CCC2C(C)(C)C(O)CCC2(C)C12Cc1c(O)cc3c(c1O2)CN(C(CCCN=C(N)N)C(=O)O)C3=O` (stereo not given), the molecule was called inactive.

In the case of `CN(C)CCCNc1nc(CN2CCN(C(c3ccc(Cl)cc3)c3ccc(Cl)cc3)CC2)nc2ccccc12`, the max response is 1.9% (inactive).

For `CCC(=O)c1cc(-c2ccc(Cl)cc2)n(-c2ccc(S(N)(=O)=O)cc2)c1C`, the result was inactive.

As for `Cn1cnc(-c2nccc3c(=O)[nH]c(OCCCC(F)(F)F)nc23)c1`, the Potency is 5.8 µM (active).

As for `CC(C)CCC[C@@H](C)[C@H]1CC[C@H]2[C@@H]3CC=C4C[C@@H](OC(=O)NCCN(C)C)CC[C@]4(C)[C@H]3CC[C@]12C`, the molecule was called inactive.

On to `CCCCOc1ccc(-c2cncc(C(=O)NCc3cccnc3N3CCOCC3)c2)cc1Cl`, for which the max response is -9.28% (inactive).

As to `CC/C(=C(\c1ccc(O)cc1)c1ccc(OCCNC)cc1)c1ccccc1`, the outcome was inactive.

As to `CC(C)(C)c1ccc(CNC(=S)NCc2ccc(NS(C)(=O)=O)c(F)c2)cc1`, the max response is -28.3% (inactive).

For the molecule `CC(=O)c1c(OCCN2CCCCC2)c(OCCC(C)c2ccc(F)cc2)c2oc(C)nc2c1C` (stereo not given), the max response was -7.29% (inactive).

Consider `C[C@@H](c1nc(-c2ccc(C#N)cc2)cs1)[C@](O)(Cn1cncn1)c1cc(F)ccc1F`, for which the max response was -34.3% (inactive).

With `O=S(=O)(c1cccc2ccccc12)n1ccc2ccc(N3CCN4CCCC4C3)cc21` (stereo not given), the max response was -10.4% (inactive).

Take `N#CCC(C1CCCC1)n1cc(-c2ncnc3[nH]ccc23)cn1` (stereo not given): the max response is -27.8% (inactive).

On to `CCN(CC)c1ccc(C(=C2C=CC(=[N+](CC)CC)C=C2)c2cc(S(=O)(=O)O)ccc2S(=O)(=O)[O-])cc1`, for which the Potency was 5.31 µM (active).

On to `CNc1ccc([N+](=O)[O-])cc1-n1cnc(-c2ccc(C(F)(F)F)cc2)c1`, for which the max response was 1.42% (inactive).

As to `N#Cc1c[nH]c2c(C(=O)N3CCN(CCc4ccc(F)cc4)CC3)cccc12`, the result was inactive.

On to `CCC[C@@H](NC(=O)N1C(=O)C(CC)(CC)[C@@H]1Oc1ccc(C(=O)N2CCN(C)CC2)cc1)c1ccc2c(c1)OCO2`, for which the max response was -1.89% (inactive).

With `CC[C@H](CO)Nc1nc(Nc2cccc(-c3ccccn3)c2)c2ncn(C(C)C)c2n1`, the max response is -6.96% (inactive).

Consider `CN(Cc1ccc(C(=O)O)cc1)c1ccc(OCc2c(-c3c(Cl)cccc3Cl)noc2C2CC2)nc1C(F)(F)F`, for which the molecule was classed as inactive.

`COCCOCCOc1ccc(C2=N[C@@](C)(C(=O)O)CS2)c(O)c1`: the max response was -74.5% (inactive).

Take `CCOC(=O)c1cnn(-c2ccc(NC(=O)C(Cl)=C(Cl)Cl)cc2)c1C(F)(F)F`: the Potency was 20.6 µM (active).

Turning to `CC1(C)CC[C@]2(C(=O)OC3OC(CO)C(O)C(O)C3O)CC[C@]3(C)C(=CCC4[C@@]5(C)CC[C@H](OC6OC(C(=O)O)C(O)C(O)C6O)C(CO)(CO)C5CC[C@]43C)[C@@H]2C1` (stereo not given in full), the Potency was 2.46 µM (active).

In the case of `C/C=C(/COC(=O)/C(C)=C/C)C(=O)OC/C=C/c1ccc(OC)cc1`, the max response was -7.59% (inactive).

For the molecule `Cc1ccc(CCCO)c(NCc2ccc3nc(NCCCN4CCOCC4)n(Cc4nc(C)ccc4O)c3c2)c1`, the Potency was 23.1 µM (active).

Consider `COc1cc(O)ccc1OCCNCC(O)COc1cccc2[nH]c3ccccc3c12` (stereo not given), for which the max response is -16.8% (inactive).

For the molecule `CC1OC2OC3C(OCC(O)C3O)OC(=O)C34CCC(C)(C)CC3C3=CCC5C6(C)CC(O)C(OC7OC(CO)C(O)C(O)C7OC7OCC(OC(=O)CC(C)(O)CC(=O)OC1C(OC1OCC(O)C(O)C1O)C2O)C(O)C7O)C(C)(CO)C6CCC5(C)C3(C)CC4O` (stereo not given), the Potency is 7.96 µM (active).

Regarding `O=C(c1ccc(F)c(F)c1Nc1ccc(I)cc1F)N1CC(O)(C2CCCCN2)C1` (stereo not given), the Potency is 9.2 µM (active).

Regarding `C=C(C)[C@@H]1CC[C@]2(C(=O)O)CC[C@]3(C)C(CCC4[C@@]5(C)C[C@@H](O)[C@H](O)C(C)(C)C5CC[C@]43C)C12` (stereo not given in full), the max response is 4.85% (inactive).

For the molecule `COc1cccc(CNC(=O)Nc2nc(-c3ccncc3)cs2)c1`, the max response is -25.8% (inactive).

In the case of `COc1cc(-c2cc(-c3ccc(N4CCNCC4)cc3)cnc2C)cc(OC)c1OC`, the molecule was classed as inactive.

Turning to `CC(C)N(CCCNC(=O)Nc1ccc(C(C)(C)C)cc1)C[C@H]1O[C@@H](n2cc(Br)c3c(N)ncnc32)[C@H](O)[C@@H]1O`, the max response is -23.7% (inactive).

Take `CN(C)C(=O)c1cc2cnc(Nc3ccc(N4CCNCC4)cn3)nc2n1C1CCCC1`: the max response is 3.25% (inactive).

Consider `COc1ccccc1-c1cc(Nc2cccc(CS(N)(=O)=O)c2)ncn1`, for which the Potency was 16.4 µM (active).
